Compounds without any hit were thinned out: in the full panel of roughly 83,000, 20% have a hit.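 Note: values are percent growth. 100 is the growth of untreated cells, values between 100 and 0 indicate rising inhibition; between -100 and 0 indicates cell death.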 A number with no mark means an inactive call. Active and inactive are the calls of the source. The calls were made as follows: active = growth percent below 10; inactive = the rest.

In this assay the test system is NCI-H23 lung. Put plainly: NCI-60 one-dose screen, 48 h (100 = growth as untreated, 0 = no growth, -100 = all killed). To be noted: 10 µM unless noted.
As to `COc1cc2ncnc(Nc3ccc(S(=O)(=O)Nc4nccs4)cc3)c2cc1OCCCN1CCOCC1`, the growth was 104%.
Turning to `Fc1ccc(-c2cnc3nonc3n2)c(F)c1`, the growth is 88.7%.
Regarding `COCc1nc(NS(=O)(=O)c2ccc(N)cc2)nc(C)c1Br`, the growth is 97.1%.
For `COc1ncnc2[nH]cc(CN3CCN(c4ccc(F)cc4)CC3)c12`, the growth is 98.4%.
For `CC(C)N(C(=S)SSC(=S)N(C(C)C)C(C)C)C(C)C`, the growth was 101%.
For `COc1cc2c(=O)n(CCCN(C)C)c3c4cc[nH]c4ncc3c2cc1OC`, the growth was 41.4%.
On to `CCCCCCCCN(CCCCCCCC)C(=O)CCl`, for which the growth is 70.6%.
For `COc1cc(/C=N/NC(=O)Cn2c(-c3ccc(C)o3)nc3ccccc32)ccc1OCc1ccccc1`, the growth was 91.1%.
As to `CCN(CC)c1ccc(/C=N/NC(=O)C[N+](C)(C)C)cc1`, the growth was 99.4%.
Regarding `c1cc2c(cc1-c1cnc3nonc3n1)OCO2`, the growth was 99.3%.
Take `CC(C)[C@@]12C[C@@H](OC(=O)C3CO3)[C@@](C)(O1)[C@@H]1CC[C@@H](C)[C@H]1[C@@H]2OC(=O)/C=C/c1ccccc1` (stereo partly drawn): the growth was 85.9%.
Take `ClC1(Cl)C2CCCCCCC21` (stereo not drawn): the growth is 107%.
As to `CCCCOc1nc2ccccc2cc1/C=C/c1cc(/C=C/c2cc3ccccc3nc2OCCCC)n(-c2ccccc2)n1`, the growth is 103%.
In the case of `S=C(S)Oc1cccc2cccnc12`, the growth is 106%.
Consider `Cc1cc(-c2ccc(N=Nc3c(S(=O)(=O)O)cc4cc(S(=O)(=O)O)cc(O)c4c3O)c(C)c2)ccc1N=Nc1c(S(=O)(=O)O)cc2cc(S(=O)(=O)O)cc(O)c2c1O`, for which the growth was 101%.
Consider `O=C(NCCN1CCCCC1)n1cc(-c2ccncc2)c(-c2ccc(Cl)c(O)c2)n1`, for which the growth is 83.4%.
Consider `N/C(=N\OC(=O)c1ccccc1)C(Cc1ccccc1)C(=O)NOC(=O)c1ccccc1` (stereo not drawn), for which the growth is 46.6%.
For the compound `Nc1ncnc2c1N=C(c1ccc3c(c1)OCO3)CC(c1ccc(Cl)cc1)N2` (stereo not drawn), the growth was 81.8%.
As to `COc1ccc(C(=O)OC2C(OC3C(O)COC(O[C@H]4C[C@H]5[C@@H]6CC=C7C[C@@H](O)CC[C@]7(C)[C@H]6CC[C@]5(C)[C@H]4[C@H](C)C(=O)CCC(C)C)C3OC(C)=O)OCC(O)C2O)cc1` (stereo partly drawn), the growth is 2.95% (active).
Turning to `O=C(Nc1ccncc1)C(=O)c1cn(S(=O)(=O)c2cccc(Cl)c2F)c2ccccc12`, the growth was 63.7%.
Consider `OC(CCCCCCCCC(O)CN1CCc2ccccc2C1)CN1CCc2ccccc2C1` (stereo not drawn), for which the growth is 101%.
For the compound `CCCNCCC(C)=O`, the growth was 95.1%.
With `CC1OC(n2c3ccccc3c3c4c(c5c6ccccc6[nH]c5c32)C(=O)N(CCN2CCOCC2)C4=O)CC(O)C1O` (stereo not drawn) the figure was 16.3%; with `COc1ccc(-c2nc(SCCC(C)C)nc(Nc3ccc(C(=O)O)cc3)c2C#N)cc1`, 92.4%.
With `CCOC(=O)C1C(=O)C=C(c2cc(OC)c(OC)c(OC)c2)CC1c1sc(N(C)Cc2ccccc2)nc1Cl` (stereo not drawn) the figure was 87.3%.
Take `C#Cc1cccc(Nc2nc3cc([N+](=O)[O-])ccc3nc2Nc2ccc(O)cc2)c1`: the growth is 9.92% (active).
On to `O=C(Nc1cccc(-n2ccc3c(NC(=O)c4ccccc4)nccc32)c1)c1ccc(N2CCOCC2)c(C(F)(F)F)c1`, for which the growth was 28.1%.
On to `Cc1ccc(NC(=O)c2sc3nc4c(cc3c2N)C(=O)CCC4)cc1Cl`, for which the growth was 100%.
Regarding `COc1ccc(-c2cc(C(=O)Nc3ccc(C)cc3)nc3[nH]c(=O)sc23)cc1`, the growth is 75.4%.
In the case of `COc1cc(/C=C/c2cc(/C=C/c3ccc(O)c(OC)c3)n(C(=O)Nc3ccc(F)c(Cl)c3)n2)ccc1O`, the growth was -12.9% (active).
For `COc1cc2c(c(OC)c1O)C(=O)C(OC)C(c1ccc(O)c(O)c1)O2` (stereo not drawn), the growth is 24.7%.
With `CCOC(OCC)c1cnc2nc(NC(C)=O)[nH]c(=O)c2n1` the figure was 102%; with `S=C(Cc1ccccc1)N1CCN(c2ccccc2Cl)CC1`, 100%; with `CCCCOc1nc2ccc(C)cc2cc1/C=C/C(=O)/C=C(O)/C=C/c1cc2cc(C)ccc2nc1OCCCC`, 92%.
With `COc1ccccc1CNCCCN1C(=O)c2ccc3c4c(ccc(c24)C1=O)C(=O)N(CCCCNCCCN)C3=O` the figure was -41.7% (active).
With `OC(COCc1ccccc1)COCc1ccccc1` the figure was 110%; with `CC(C)CC1NC(=O)C(CC(C)C)N(CO)C1=O` (stereo not drawn), 104%; with `OCCN(CCO)c1ccc2ccccc2c1`, 101%.

The record behind these values is PubChem BioAssay (NCI).
